Records with an inconclusive call do not appear. Where a call stands in place of a potency, no number is given. The source made the active and inactive calls. Unless noted, the call rests on the fitted dose curve.
What was measured:
[1] = Nuclear factor erythroid 2-related factor 2/antioxidant responsive element (Nrf2/ARE) small molecule agonists: qHTS cell viability counter screen in human keratinocytes (AID 1919968; active means well fitted curve in the direction sought with a large enough effect in the repeat runs; an effect the other way counts as inactive or inconclusive; further: nearly all actives have a fitted effect of over 55% in size; further: potency means the concentration at half of the fitted maximal effect)
How it was run: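 Parallel cytotoxicity read: KeratinoSens HaCaT cells, compound treatment 23 h, viability by CellTiter-Fluor fluorescence 1 h post-reagent.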

[2] = Nuclear factor erythroid 2-related factor 2/antioxidant responsive element (Nrf2/ARE) small molecule agonists: luciferase reporter gene qHTS assay in human keratinocytes (AID 1919969); further: nearly all actives have a fitted effect of over 35% in size; further: potency means the concentration at half of the fitted maximal effect
[3] = molecular target: Gonadotropin-releasing hormone receptor (Homo sapiens) (UniProt P30968); experiment: Human gonadotropin-releasing hormone receptor (GnRHR) small molecule agonists, calcium flux assay in GnRHR-HEK293 cells (AID 1920063); further: nearly all actives have a fitted effect of over 35% in size
How it was run: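 Calcium flux, agonist mode, human GnRHR stably integrated in HEK293; dye 1 h at 37 C before compound; Ex/Em=480/540 kinetic read, 3 min; 15 concentrations, triplicate.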

[4] = molecular target: KiSS-1 receptor (Homo sapiens) (UniProt Q969F8); experiment: Human kisspeptin (KISS1R) small molecule agonists, calcium flux assay in KISS1R-HEK293 cells (AID 1920064; active means well fitted curve in the direction sought with a large enough effect in the repeat runs; an effect the other way counts as inactive or inconclusive)
How it was run: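 Triplicate 15-concentration series were applied to dye-loaded human KISS1R HEK293 cells, and agonist-evoked calcium fluorescence was captured for 3 min.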

[5] = G protein-coupled receptor (GPCR) small molecule agonists, calcium flux assay: HEK293 wild type cell line counter screen (AID 1920065)
How it was run: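 Non-specific calcium responders were flagged by adding DMSO-dissolved compounds to dye-loaded cells and reading 480/540 nm fluorescence each second for 3 min; ATP served as positive control.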

[6] = p53 small molecule agonists, cell-based qHTS assay with rat liver microsomes (AID 1963578)
How it was run: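 Compound in DMSO added to p53RE-bla cells 5 h post-plating; rat microsomes/NADPH 0.5 mg/mL final; 16 h, 37 C; LiveBLAzer 2 h RT.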

[7] = p53 small molecule agonists, cell-based qHTS assay with human liver microsomes: qHTS cell viability counter screen (AID 1963579); further: nearly all actives have a fitted effect of over 45% in size
How it was run: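 HLM-supplemented (0.5 mg/mL final) and NADPH-supplemented (0.5 mg/mL final) p53RE-bla cultures, 4,000 cells per well, were dosed with compounds in DMSO for 16 h at 37 C; luminescent ATP detection (CellTiter-Glo, 30 min, room temperature) quantified surviving cells.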

[8] = p53 small molecule agonists, cell-based qHTS assay with rat liver microsomes: qHTS cell viability counter screen (AID 1963580); further: nearly all actives have a fitted effect of over 45% in size
How it was run: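 Cytotoxicity counter screen: intracellular ATP read by CellTiter-Glo luminescence in the p53 reporter wells. HCT-116 p53RE-bla cells were treated for 16 h at 37 C alongside rat liver microsomes and NADPH, each 0.5 mg/mL final.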

[9] = p53 small molecule agonists, cell-based qHTS assay (AID 1963582; active means well fitted activation curve with a large enough effect in the signal ratio in the repeat runs, not every such curve was filed as active; the % refers to the signal ratio)
How it was run: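 Beta-lactamase reporter cells (p53RE-bla) treated with compounds for 16 h at 37 C; FRET substrate, 2 h, room temperature; fluorescence intensity.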

[10] = molecular target: 5-hydroxytryptamine receptor 2A (Homo sapiens) (UniProt P28223); experiment: 5-hydroxytryptamine receptor 2A (HTR2A) small molecule antagonists, cell-based qHTS assay (AID 1963586); further: nearly all actives have a fitted effect of over 45% in size; further: potency means the concentration at half of the fitted maximal effect
How it was run: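 CHO cells stably expressing human HTR2A were plated for 18 h at 37 C, then loaded with calcium dye for 1 h. Compounds were preincubated 5 min at room temperature before DOI (4 nM solution) was added. Kinetic fluorescence was read for 3 min.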

[11] = molecular target: 5-hydroxytryptamine receptor 2A (Homo sapiens) (UniProt P28223); experiment: 5-hydroxytryptamine receptor 2A (HTR2A) small molecule agonists, cell-based qHTS assay (AID 1963587); further: nearly all actives have a fitted effect of over 30% in size
How it was run: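 Kinetic calcium-flux fluorescence (2 min, 1 sec intervals) after compound addition in agonist mode. HTR2A-CHO cells were cultured 18 h, then dye-loaded 1 h at 37 C.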

[12] = molecular target: Muscarinic acetylcholine receptor M1 (Homo sapiens) (UniProt P11229); experiment: Cholinergic receptor muscarinic 1 (CHRM1) small molecule antagonists, cell-based qHTS assay (AID 1963588); further: nearly all actives have a fitted effect of over 40% in size; further: potency means the concentration at half of the fitted maximal effect
How it was run: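 Compounds were tested at 15 concentrations in three independent runs. Dye-loaded CHRM1-CHO cells were exposed 5 min at room temperature before stimulation by acetylcholine added at 50nM. Intracellular calcium was read kinetically on FDSS for 3 min.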

[13] = molecular target: Muscarinic acetylcholine receptor M1 (Homo sapiens) (UniProt P11229); experiment: Cholinergic receptor muscarinic 1 (CHRM1) small molecule agonists, cell-based qHTS assay (AID 1963589); further: nearly all actives have a fitted effect of over 35% in size
How it was run: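 qHTS, 15-point titration, 3 independent runs: compounds pin-transferred onto dye-loaded CHRM1-CHO cells (human M1), calcium fluorescence followed every second to detect agonism.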

[14] = cAMP Responsive Elements (CRE) small molecule agonists, cell-based qHTS assay (AID 1963590)
How it was run: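 Quantitative HTS for CRE agonists: HEK 293T CRE-bla cells, overnight plating, 3 h compound incubation at 37 C/5% CO2, then 2 h room-temperature LiveBLAzer B/G FRET substrate loading.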

[15] = cAMP Responsive Elements (CRE) small molecule antagonists, cell-based qHTS assay (AID 1963591; active means well fitted inhibition curve with a large enough effect in the signal ratio in the repeat runs, not every such curve was filed as active; the % refers to the signal ratio)
How it was run: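 Fluorescence intensity from cleaved LiveBLAzer B/G substrate (2 h, room temperature) quantified CRE-bla activity in HEK 293T cells exposed 3 h to compound with 0.25 uM final NKH477.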

[16] = molecular target: Beta-2 adrenergic receptor (Homo sapiens) (UniProt P07550); experiment: Adrenergic beta2 receptor (ADRB2) small molecule antagonists, cell-based qHTS assay (AID 1963592); further: series mostly up to about 92 µM; nearly all actives have a fitted effect of over 50% in size
How it was run: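 Assay format: CHO-ADRB2 cells, 18-20hr seeding at 37C/5% CO2, then compound plus 1nM isoproterenol agonist mix for 0.5hr RT. Homogeneous time-resolved fluorescence cAMP detection after 1hr, expressed as 665/615 nm ratio.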

[17] = molecular target: Beta-2 adrenergic receptor (Homo sapiens) (UniProt P07550); experiment: Adrenergic beta2 receptor (ADRB2) small molecule agonists, cell-based qHTS assay (AID 1963593);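 further: CHO cells stably overexpressing human ADRB2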
How it was run: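 CHO cells stably over-expressing ADRB2 were plated overnight at 37C, then dosed with compounds plus a stimulation mix containing 100uM IBMX and 25uM Ro-20-1724 for 0.5hr at room temperature. cAMP was measured by HTRF competition, 1hr.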

[18] = molecular target: D(2) dopamine receptor (Homo sapiens) (UniProt P14416); experiment: Dopamine D2 receptor (DRD2) small molecule agonists, cell-based qHTS assay (AID 1963594); further: nearly all actives have a fitted effect of over 35% in size
How it was run: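 cAMP accumulation in DRD2-HEK293 cells measured by HTRF after 1 h detection; compounds added 10 min before NKH477 (200nM […]) forskolin-analogue stimulation, 30 min at room temperature, with Ro20-1724 present at 0.1 mM final.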

[19] = molecular target: D(2) dopamine receptor (Homo sapiens) (UniProt P14416); experiment: Dopamine D2 receptor (DRD2) small molecule antagonists, cell-based qHTS assay (AID 1963595; active means well fitted inhibition curve with a large enough effect in the signal ratio in the repeat runs, with a control signal flat; the % refers to the signal ratio; further: potency means the concentration at half of the fitted maximal effect)
How it was run: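 Antagonist mode in DRD2-HEK293 cells: after compound addition with 0.1 mM Ro20-1724, cells received quinpirole (12 nM) and NKH477 (200 nM) for 30 min at room temperature; HTRF cAMP read after 1 h detection.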

[20] = p53 small molecule agonists, cell-based qHTS assay: qHTS cell viability counter screen (AID 1963581); further: nearly all actives have a fitted effect of over 45% in size
How it was run: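 Multiplexed with the reporter read, a CellTiter-Glo step (30 min, room temperature) gauges ATP-based viability of HCT-116 p53RE-bla cells after 16 h compound incubation at 37 C.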

Sequence of Beta-2 adrenergic receptor (Homo sapiens) (P07550 whole entry, looked up): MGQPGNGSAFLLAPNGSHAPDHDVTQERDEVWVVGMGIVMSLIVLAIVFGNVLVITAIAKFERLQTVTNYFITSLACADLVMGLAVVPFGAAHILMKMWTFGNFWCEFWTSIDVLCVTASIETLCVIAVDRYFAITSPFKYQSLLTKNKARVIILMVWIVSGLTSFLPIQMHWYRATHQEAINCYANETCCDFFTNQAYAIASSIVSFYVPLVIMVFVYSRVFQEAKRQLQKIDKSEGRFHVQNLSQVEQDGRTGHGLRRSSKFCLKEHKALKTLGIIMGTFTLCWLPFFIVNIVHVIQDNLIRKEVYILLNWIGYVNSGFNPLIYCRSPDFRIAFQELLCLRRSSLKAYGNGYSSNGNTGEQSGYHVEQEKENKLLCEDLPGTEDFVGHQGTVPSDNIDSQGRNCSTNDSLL
Sequence of 5-hydroxytryptamine receptor 2A (Homo sapiens) (P28223 whole entry, looked up): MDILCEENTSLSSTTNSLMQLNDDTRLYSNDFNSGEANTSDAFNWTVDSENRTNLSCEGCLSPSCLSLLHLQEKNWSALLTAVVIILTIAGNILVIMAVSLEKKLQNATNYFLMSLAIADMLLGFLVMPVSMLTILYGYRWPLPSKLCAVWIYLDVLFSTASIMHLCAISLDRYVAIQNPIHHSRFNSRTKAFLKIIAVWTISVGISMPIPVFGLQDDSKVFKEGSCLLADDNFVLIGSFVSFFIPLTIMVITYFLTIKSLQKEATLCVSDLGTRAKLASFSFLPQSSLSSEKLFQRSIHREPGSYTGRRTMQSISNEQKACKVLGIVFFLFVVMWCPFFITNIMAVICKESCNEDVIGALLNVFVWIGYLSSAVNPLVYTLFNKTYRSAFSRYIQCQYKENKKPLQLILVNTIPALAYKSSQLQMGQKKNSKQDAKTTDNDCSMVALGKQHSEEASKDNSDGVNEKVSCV
Sequence of KiSS-1 receptor (Homo sapiens) (Q969F8 whole entry, looked up): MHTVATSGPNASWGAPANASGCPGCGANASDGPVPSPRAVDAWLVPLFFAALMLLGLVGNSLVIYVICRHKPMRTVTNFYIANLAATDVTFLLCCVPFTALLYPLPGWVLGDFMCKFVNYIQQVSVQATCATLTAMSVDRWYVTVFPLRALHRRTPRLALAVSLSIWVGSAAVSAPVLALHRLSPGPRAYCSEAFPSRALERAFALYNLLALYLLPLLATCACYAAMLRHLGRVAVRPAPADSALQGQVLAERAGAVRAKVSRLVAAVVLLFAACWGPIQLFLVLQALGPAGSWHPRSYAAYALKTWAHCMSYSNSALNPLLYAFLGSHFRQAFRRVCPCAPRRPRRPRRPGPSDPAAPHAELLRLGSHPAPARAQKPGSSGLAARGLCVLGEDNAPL
Sequence of Muscarinic acetylcholine receptor M1 (Homo sapiens) (P11229 whole entry, looked up): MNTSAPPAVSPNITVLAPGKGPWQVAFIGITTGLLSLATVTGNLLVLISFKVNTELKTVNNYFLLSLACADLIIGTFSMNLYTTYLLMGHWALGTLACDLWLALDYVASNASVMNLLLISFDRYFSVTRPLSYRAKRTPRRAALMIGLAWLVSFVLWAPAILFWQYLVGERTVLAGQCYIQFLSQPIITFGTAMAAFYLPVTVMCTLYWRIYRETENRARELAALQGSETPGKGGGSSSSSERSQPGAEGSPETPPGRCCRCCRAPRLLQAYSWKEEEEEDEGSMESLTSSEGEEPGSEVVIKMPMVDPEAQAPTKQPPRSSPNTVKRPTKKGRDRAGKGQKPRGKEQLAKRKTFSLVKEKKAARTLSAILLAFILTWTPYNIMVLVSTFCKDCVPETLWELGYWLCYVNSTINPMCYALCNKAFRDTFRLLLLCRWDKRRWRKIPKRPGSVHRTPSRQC
Sequence of D(2) dopamine receptor (Homo sapiens) (P14416 whole entry, looked up): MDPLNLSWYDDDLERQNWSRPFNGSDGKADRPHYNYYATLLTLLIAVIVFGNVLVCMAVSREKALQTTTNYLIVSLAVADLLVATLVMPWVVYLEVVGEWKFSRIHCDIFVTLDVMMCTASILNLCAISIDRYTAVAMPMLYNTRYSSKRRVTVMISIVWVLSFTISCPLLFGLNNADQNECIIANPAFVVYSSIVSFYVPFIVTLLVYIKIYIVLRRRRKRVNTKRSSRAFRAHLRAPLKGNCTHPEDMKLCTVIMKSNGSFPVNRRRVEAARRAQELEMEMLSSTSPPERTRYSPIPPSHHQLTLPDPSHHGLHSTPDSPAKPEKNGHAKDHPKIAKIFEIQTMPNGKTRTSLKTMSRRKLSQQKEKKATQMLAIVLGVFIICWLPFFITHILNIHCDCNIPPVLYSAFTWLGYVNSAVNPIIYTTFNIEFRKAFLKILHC
Sequence of Gonadotropin-releasing hormone receptor (Homo sapiens) (P30968 whole entry, looked up): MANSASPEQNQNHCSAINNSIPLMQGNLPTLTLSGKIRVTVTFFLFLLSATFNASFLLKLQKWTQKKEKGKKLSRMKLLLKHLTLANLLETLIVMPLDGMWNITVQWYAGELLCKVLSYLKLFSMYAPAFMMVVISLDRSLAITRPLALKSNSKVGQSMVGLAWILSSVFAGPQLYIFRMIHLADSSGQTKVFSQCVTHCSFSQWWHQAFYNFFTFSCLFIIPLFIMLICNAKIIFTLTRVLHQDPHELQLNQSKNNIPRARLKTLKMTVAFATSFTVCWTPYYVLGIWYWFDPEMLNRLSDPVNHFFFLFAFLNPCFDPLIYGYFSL

| SMILES | Potency [1] | Potency [2] | Potency [3] | Potency [4] | Potency [5] | Potency [6] | Potency [7] | Potency [8] | Potency [9] | Potency [10] | Potency [11] | Potency [12] | Potency [13] | Potency [14] | Potency [15] | Potency [16] | Potency [17] | Potency [18] | Potency [19] | Potency [20] |
| --- | --- | --- | --- | --- | --- | --- | --- | --- | --- | --- | --- | --- | --- | --- | --- | --- | --- | --- | --- | --- |
| CC(=O)OC/C=C(/C)CCC=C(C)C | inactive | inactive | inactive | inactive | inactive | inactive | inactive | inactive | inactive | inactive | inactive | inactive | inactive | inactive | inactive | inactive | inactive | inactive | inactive |  |
| NS(=O)(=O)c1ccc(C(=O)O)cc1 | inactive | inactive | inactive | inactive | inactive | inactive | inactive | inactive |  | inactive | inactive | inactive | inactive | inactive | inactive | inactive | inactive | inactive | inactive |  |
| C[C@@H](O)C(=O)O | inactive | inactive | inactive | inactive | inactive | inactive | inactive | inactive | inactive |  |  |  |  | inactive | inactive |  |  | inactive | inactive |  |
| NC(=O)n1c(O)c(C(=O)c2cccs2)c2cc(Cl)ccc21 | inactive | 26.6 µM (active) | inactive | inactive | inactive | inactive | inactive | inactive |  | inactive | inactive | inactive | inactive |  |  | inactive |  | inactive | inactive | inactive |
| CCCCNC(=O)NCCCC | inactive | inactive | inactive | inactive | inactive | inactive | inactive |  | inactive | inactive | inactive | inactive | inactive | inactive | inactive | inactive | inactive | inactive |  | inactive |
| Nc1ccc2ccccc2c1S(=O)(=O)O | inactive | 44.1 µM (active) | inactive | inactive | inactive | inactive | inactive | inactive |  | inactive | inactive | inactive | inactive | inactive |  | inactive |  | inactive | inactive | inactive |
| COC(=O)CSc1cc(N=c2sc(=O)n3n2CCCC3)c(F)cc1Cl | inactive | inactive | inactive | inactive | inactive | inactive | inactive | inactive |  | inactive | inactive | inactive | inactive |  |  | inactive |  |  |  | inactive |
| O[Si](c1ccccc1)(c1ccccc1)c1ccccc1 | inactive | inactive | inactive | inactive | inactive | inactive | inactive | inactive |  | inactive | inactive | inactive | inactive | inactive | inactive | inactive |  | inactive | inactive | inactive |
| CC/C(C)=N\O[Si](C)(O/N=C(\C)CC)O/N=C(\C)CC | inactive | inactive | inactive | inactive | inactive | inactive | inactive | inactive | inactive |  | inactive | 3.39 µM (active) | inactive | inactive | inactive | inactive |  | inactive | inactive |  |
| C[C@@H]1C[C@H]2[C@@H]3CCC4=CC(=O)C=C[C@]4(C)[C@@]3(Cl)[C@@H](O)C[C@]2(C)[C@@]1(OC(=O)c1ccco1)C(=O)CCl | inactive | inactive | inactive | inactive | inactive | inactive | inactive | inactive | inactive | inactive | inactive | inactive | inactive |  | inactive | inactive |  | inactive | inactive |  |
| COc1ccc(/C=C/c2cc(OC)cc(=O)o2)cc1 | inactive | inactive | inactive | inactive | inactive | inactive | inactive | inactive |  | 9.64 µM (active) | inactive |  | inactive |  | inactive | inactive | inactive | inactive | inactive |  |
| CC[C@H]1O[C@]2(CC[C@@H]1C)C[C@@H]1C[C@@H](C/C=C(\C)C[C@@H](C)/C=C/C=C3\CO[C@@H]4[C@H](O)C(C)=C[C@@H](C(=O)O1)[C@]34O)O2 | 15.2 µM (active) | inactive | inactive | inactive | inactive | inactive | inactive | inactive |  | inactive | inactive | inactive |  |  |  | inactive |  | inactive | 48.1 µM (active) | inactive |
| CCCc1ccc(OCC(=O)N2CCN(C(=O)COc3ccc(CCC)cc3OC)CC2)c(OC)c1 | inactive | inactive | inactive | inactive | inactive | inactive | inactive | inactive | inactive | inactive | inactive | inactive | inactive | inactive | inactive | inactive |  | inactive | inactive |  |
| Cc1c(-c2ccccc2)oc2c(C(=O)OCCN3CCCCC3)cccc2c1=O | inactive | inactive | inactive | inactive | inactive | inactive | inactive | inactive |  |  |  |  |  |  | inactive | inactive | inactive | inactive |  | inactive |
